G9a inh = inhibitors of human histone lysine methyltransferase G9a. AID 504332. Potency, µM (top dose mostly 102 µM), most hits filed as inhibitors. G9a H3K9 monomethylation, AlphaScreen, 2 h. actives 8.8% (n = 350,000). Q96KQ7; note: nearly all actives have a fitted effect of over 75% in size
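Quantitative HTS format: methyltransferase activity on a biotin-tagged H3K9 peptide is measured by AlphaScreen, using a rabbit anti-monomethyl-H3K9 antibody with streptavidin donor and anti-IgG acceptor beads. Final levels are 20 nM enzyme, 500 nM peptide, 20 uM SAM; 2 h RT.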
BAZ2B block = blocks human BAZ2B. AlphaScreen BAZ2B-H3K14Ac peptide displacement. Q9UIF8. actives 4.4% (n = 360,000). Potency, µM (titrated, usually from 114 µM), most hits filed as inhibitors. AID 504333; note: nearly all actives have a fitted effect of over 60% in size
Target sequence (Q9UIF8 whole entry, looked up): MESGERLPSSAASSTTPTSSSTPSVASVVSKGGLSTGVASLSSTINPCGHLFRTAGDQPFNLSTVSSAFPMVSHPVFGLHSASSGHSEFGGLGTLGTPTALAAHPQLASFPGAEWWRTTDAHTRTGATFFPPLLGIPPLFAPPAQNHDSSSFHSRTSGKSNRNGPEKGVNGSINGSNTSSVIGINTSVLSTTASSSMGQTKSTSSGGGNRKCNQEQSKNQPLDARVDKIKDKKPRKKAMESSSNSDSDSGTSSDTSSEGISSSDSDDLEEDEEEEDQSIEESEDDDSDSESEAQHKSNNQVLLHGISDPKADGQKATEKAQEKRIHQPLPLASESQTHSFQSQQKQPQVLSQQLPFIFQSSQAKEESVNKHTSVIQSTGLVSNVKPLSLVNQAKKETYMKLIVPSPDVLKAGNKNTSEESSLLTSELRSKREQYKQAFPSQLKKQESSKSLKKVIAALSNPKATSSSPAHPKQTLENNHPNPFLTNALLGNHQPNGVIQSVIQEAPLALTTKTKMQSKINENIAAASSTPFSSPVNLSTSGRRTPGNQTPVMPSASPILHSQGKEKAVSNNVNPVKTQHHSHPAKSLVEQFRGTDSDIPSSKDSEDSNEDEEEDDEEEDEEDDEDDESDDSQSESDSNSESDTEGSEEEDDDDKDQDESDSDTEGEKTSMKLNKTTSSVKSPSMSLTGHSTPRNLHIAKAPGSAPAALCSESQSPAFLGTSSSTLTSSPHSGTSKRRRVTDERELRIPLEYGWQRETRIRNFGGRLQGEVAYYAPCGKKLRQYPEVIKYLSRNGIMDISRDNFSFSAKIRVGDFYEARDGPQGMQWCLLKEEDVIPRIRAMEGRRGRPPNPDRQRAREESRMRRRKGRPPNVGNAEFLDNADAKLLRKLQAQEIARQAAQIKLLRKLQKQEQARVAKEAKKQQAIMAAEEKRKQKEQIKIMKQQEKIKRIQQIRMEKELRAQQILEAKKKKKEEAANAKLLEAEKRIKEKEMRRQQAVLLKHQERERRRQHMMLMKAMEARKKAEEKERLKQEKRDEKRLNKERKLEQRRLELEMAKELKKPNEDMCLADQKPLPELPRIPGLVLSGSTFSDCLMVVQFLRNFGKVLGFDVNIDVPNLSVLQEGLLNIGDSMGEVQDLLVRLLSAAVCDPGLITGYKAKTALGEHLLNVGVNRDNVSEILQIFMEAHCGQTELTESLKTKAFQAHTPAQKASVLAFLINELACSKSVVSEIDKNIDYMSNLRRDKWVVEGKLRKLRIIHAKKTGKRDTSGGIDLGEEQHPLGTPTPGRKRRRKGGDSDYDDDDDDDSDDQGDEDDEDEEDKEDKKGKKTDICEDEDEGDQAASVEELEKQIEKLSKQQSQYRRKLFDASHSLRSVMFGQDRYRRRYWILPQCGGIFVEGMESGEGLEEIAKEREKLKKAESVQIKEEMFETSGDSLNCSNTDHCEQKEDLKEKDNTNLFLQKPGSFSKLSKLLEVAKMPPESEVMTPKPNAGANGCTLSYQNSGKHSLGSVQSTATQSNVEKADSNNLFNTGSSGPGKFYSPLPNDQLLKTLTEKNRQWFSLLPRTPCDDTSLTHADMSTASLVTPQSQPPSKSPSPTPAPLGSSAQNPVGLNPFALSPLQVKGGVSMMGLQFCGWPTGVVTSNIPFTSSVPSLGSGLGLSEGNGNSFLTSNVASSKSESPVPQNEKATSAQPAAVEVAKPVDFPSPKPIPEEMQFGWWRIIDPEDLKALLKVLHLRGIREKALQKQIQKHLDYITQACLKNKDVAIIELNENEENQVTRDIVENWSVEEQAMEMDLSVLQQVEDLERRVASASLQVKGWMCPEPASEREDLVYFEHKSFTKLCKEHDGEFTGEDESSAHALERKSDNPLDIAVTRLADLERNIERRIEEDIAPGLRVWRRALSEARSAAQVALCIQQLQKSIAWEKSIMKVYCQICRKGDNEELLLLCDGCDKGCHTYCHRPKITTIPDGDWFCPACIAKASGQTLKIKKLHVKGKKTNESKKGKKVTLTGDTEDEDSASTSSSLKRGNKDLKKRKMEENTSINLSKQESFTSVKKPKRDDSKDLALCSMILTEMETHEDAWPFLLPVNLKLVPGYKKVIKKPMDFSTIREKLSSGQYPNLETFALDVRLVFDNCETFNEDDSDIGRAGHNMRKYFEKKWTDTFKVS
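Complex of BAZ2B and biotin-H3K14Ac (50 nM apiece) forms over 30 min at RT, then faces library compounds up to 110 uM for another 30 min; AlphaScreen beads added, 20 min dark incubation, luminescence read.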
HP1b chromo inh = blocks HP1-beta chromodomain binding to methylated histone tails; P83916; AlphaScreen HP1-beta / biotin-H3K9me3 peptide binding; Potency, µM (titrated, usually from 114 µM), hits mostly inhibitors; actives 0.56% (n = 390,000); note: nearly all actives have a fitted effect of over 70% in size
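AlphaScreen: HP1-beta (50 nM) preformed 30 min with biotin-H3(1-18)K9me3 peptide (50 nM) in PBS pH 7.4, 0.01% Tween-20. Compound added for 30 min at RT, then streptavidin donor/nickel chelate acceptor beads (10 ug/mL) for 30 min.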
Sfp PPTase inh = inhibitors of Bacillus subtilis Sfp phosphopantetheinyl transferase | Q9F4F7 | Biochemical Sfp PPTase activity, qHTS | Potency, µM, hits mostly inhibitors | actives 3.5% (n = 310,000) | AID 1490;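 note: the enzyme is Sfp with the accession as filed and its product quenches rhodamine fluorescence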
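Reaction rates are the 30-min fluorescence difference (ex 525, em 598 nm) in wells containing 15 nM Sfp, 5 uM rhodamine-CoA and 12.5 uM BHQ-2-YbbR at pH 7.6 with 10 mM MgCl2.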
JMJD2A Tudor = blocks the human JMJD2A Tudor domain; actives 4.4% (n = 390,000); Potency, µM (doses to about 114 µM), usual class: inhibitors; O75164; AID 504339; AlphaScreen JMJD2A-Tudor / H3K4me3 peptide binding; note: nearly all actives have a fitted effect of over 50% in size
A number is an active result; – = inactive; ? = inconclusive; · = no result given; ! = not active in a repeat; [ ] = another dose, or the depositor's remark. In the library only some 12% were active in any assay of this set; here they are far more common. Calls come from the whole dose curve; as a rule, active = well fitted curve in the direction sought with a large enough effect; inconclusive = small, poorly fitted or top-dose-only effect, or another doubt; inactive = no such curve, though single readings can be large; an effect the other way counts as inactive or inconclusive.

SMILES	G9a inh	BAZ2B block	HP1b chromo inh	Sfp PPTase inh	JMJD2A Tudor
CC12C=C(/C=C/CCc3ccco3)C(C)(C1)[C@H](CCc1ccco1)CC2=O (some centres undefined)	·	·	·	–	·
C[C@H](CCC(=O)O)C1CC[C@H]2C3CC[C@@H]4C[C@H](O)CC[C@]4(C)C3C[C@H](O)[C@]12C (some centres undefined)	–	·	·	–	·
CC(C)CN(C(=O)CCCc1nc2ccccc2c(=O)[nH]1)c1c(N)n(Cc2ccccc2)c(=O)[nH]c1=O	39.8µM	–	–	·	–
COc1cc(C2=NOC(C(=O)Nc3ccc4c(c3)OCO4)C2)cc(OC)c1OC (centres undefined)	25.1µM	–	–	–	–
Cc1cccc(-n2cnc(C(=O)N/N=C\c3ccc(Br)cc3)c2)n1	–	–	–	–	?
O=C(O)C1Nc2ccc(Br)cc2C2C=CCC12 (centres undefined)	1.78µM	3.16µM	17.8µM	?	20µM
COc1ccc(OC)c(CNC(=O)Cc2ccc(NC(=O)N3CCCCc4ccccc43)cc2)c1	–	–	–	·	–
CS(=O)(=O)c1ccc2nc(NC(=O)c3ccc(NS(=O)(=O)c4cccc([N+](=O)[O-])c4)cc3)sc2c1	?	–	–	–	–
CC(NC(=O)C1CCN(S(=O)(=O)c2ccc3nc4c(c(C(=O)O)c3c2)CCCC4)CC1)c1ccccc1 (centres undefined)	40µM	–	–	–	–
CC(C)Nc1nc(NC(C)C)nc(N(C)N)n1	–	3.2µM	–	–	35µM
C=CCN=C1S/C(=C/c2cccc([N+](=O)[O-])c2)C(=O)N1CC=C	?	?	–	–	–
CCNc1ccc(Br)cc(C(=O)/C=C/c2ccc(Cl)cc2)c1=O	10µM	10µM	–	39.8µM	44.7µM
O=C(N/N=C/c1ccoc1)c1ccc(Br)cc1	–	?	–	–	–
COc1ccccc1N1CCN(C(c2ccc(N(C)C)cc2)c2nnnn2CCc2ccccc2)CC1 (centres undefined)	2µM	25.1µM	–	–	?
CCN1C(=NCC(C)C)N[C@@H](c2cccc(F)c2)C(C(=O)OC)=C1C	40µM!	?	–	–	?
O=S(=O)(Nc1ccccc1Cl)c1ccc2[nH]c(=S)oc2c1	7.1µM	?	–	–	–
CCOc1ccc(/C(O)=C2/C(=O)C(=O)N(c3ccccn3)C2c2ccc(Cl)cc2)c(C)c1 (centres undefined)	?	?	–	–	?
CCOC(=O)N1CCN(S(=O)(=O)c2ccc(C(=O)Nc3sc4c(c3C(N)=O)CC(C)(C)NC4(C)C)cc2)CC1	50µM	–	–	–	–
CS(=O)(=O)N1CCN(c2nc(-c3cccs3)nc3ccccc23)CC1	·	·	–	·	–
CCOc1ccc(S(=O)(=O)N(CC(=O)N2CCC(C(N)=O)CC2)c2ccc(F)cc2)cc1	·	–	–	–	–
O=C(Nc1ccc2[nH]c(=S)sc2c1)c1ccccc1	5.62µM	–	–	50.1µM	–
CCC(=O)N1N=C(c2ccc(NS(=O)(=O)c3ccc(C)cc3)cc2)CC1c1ccco1 (centres undefined)	·	·	–	·	–
Cc1ccc(CNC(=O)C2CCN(C(=O)c3cnn(-c4ccccc4)c3-n3cccc3)CC2)cc1	–	–	–	·	–
Cc1ccc(NC(=O)c2cccc3c(=O)c4c([nH]c23)CCCC4)c(C)c1	?	–	–	·	–
Cc1ccc(C(=O)CCC(=O)OCc2nnc(-c3ccccc3)o2)cc1	–	–	–	·	–
SMILES	G9a inh	BAZ2B block	HP1b chromo inh	Sfp PPTase inh	JMJD2A Tudor
O=C(O)/C=C/C(=O)Nc1ccc(N2CCOCC2)nc1N1CCOCC1	8.91µM	–	?	10µM	–
COc1ccc2[nH]c3c(=S)nc[nH]c3c2c1	3.5µM	–	–	50µM	1.6µM
O=C(COC(=O)c1ccccc1O)Nc1cc(S(=O)(=O)N2CCCCCC2)ccc1Cl	–[12.7 µM]	–	–	·	–
Cc1ccc(OCC(=O)NC(C)c2ccccc2)cc1 (centres undefined)	?	–	–	–	–
Cc1ccc(OCCOCCN(C)C)c(Cl)c1	8.9µM	79µM	?	–	40µM
Cc1ccccc1NC(=O)CN1CCN(C)CC1	10µM	28.2µM	28.2µM	?	3.16µM
CCc1nn2c(=O)cc(COc3cccc(NC(=O)c4ccco4)c3)nc2s1	·	?	–	–	25µM
CCN1CCc2c(sc(NC(=O)c3ccc(S(=O)(=O)N(CC)c4ccccc4)cc3)c2C(N)=O)C1	?	–	–	–	–
N#Cc1c(Cl)nc(SCc2ccccc2)nc1-c1ccccc1	·	79µM	·	–	·
CNCCOc1ccc(Cl)c(Cl)c1	40µM	–	?	–	3.2µM
CCOC(=O)c1c(C)[nH]c(N=Nc2cccc(C)c2)c1C	?	25µM	?	–	25µM
Cc1ccc(CS(=O)Cc2ccc(C(=O)NCc3ccccc3Br)o2)cc1 (centres undefined)	–	–	–	–	–
CCN(CC)CCn1c(=S)[nH]c2cc(C(=O)N3CC(C)CC(C)C3)ccc2c1=O (centres undefined)	?	–	–	–	–
Nc1ccc2c(c1)C(=O)c1ccccc1C2=O	?	–	–	·	–
O=C1CCCN1CC(O)CS(=O)(=O)Cc1ccc(Cl)cc1 (centres undefined)	·	·	–	·	–
C=CCc1ccc(OCC(O)CN2CCN(c3ccccc3OC)CC2)c(OC)c1 (centres undefined)	–[2.33 µM]	?	–	–	–
CCOC(=O)C1CCCN(CCCc2ccccc2)C1 (centres undefined)	–	–	–	–	–
C=CCn1c(SCc2nc3sc(C(=O)O)c(C)c3c(=O)[nH]2)nnc1-c1ccccc1	?	?	–	–	25.1µM
CCCN1C(=O)S/C(=C\c2ccc(N3CCOCC3)o2)C1=O	4µM	–	?	3.2µM	?
Cc1noc(C)c1COc1ccccc1C(=O)Nc1cccc(S(=O)(=O)N(C)C)c1	–	–	–	·	–
O=C(O)CCc1ccc(-c2cccs2)n1NC(=O)c1ccc(Cl)cc1Cl	56µM	–	–	–	–
Oc1ccc(/C=N/N2CCCCC2)c(O)c1	–[2.33 µM]	?	–	–	–
CCOc1ccc(CNC(=O)C2=Cc3cccc(OC)c3OC2)cc1	–	–	–	·	–
Cc1cccc(N(Cc2cc3ccc(C)cc3[nH]c2=O)C(=O)c2ccco2)c1	?	–	–	22µM	–
Cc1ccc(CNC(=O)c2ccc3c(c2)nc2n3CCCC2)cc1	–	–	–	·	–
SMILES	G9a inh	BAZ2B block	HP1b chromo inh	Sfp PPTase inh	JMJD2A Tudor
O=C(CCN1C(=O)c2ccccc2C1=O)Nc1ccccc1C(F)(F)F	45µM	–	–	–	–
Cc1ccc(CNC(=O)C2CCN(S(=O)(=O)c3cccs3)CC2)o1	8.91µM	–	–	17.8µM	–
NC(=O)C[C@@H]1NC(=O)[C@H](CCC(=O)O)NC(=O)c2cc([N+](=O)[O-])cc(I)c2OCC[C@@H](C(N)=O)NC1=O	28µM	–	–	–	–
CCc1nc2sc3c(N4CCC(C)CC4)ncnc3c2c2c1CCCC2	–	–	–	·	–
Cc1cccn2c(=O)c(C(=O)N3CCN(c4ccc(Cl)cc4)CC3)cnc12	–	–	–	·	–
CCOc1cc(C(=O)Nc2ncn[nH]2)cc(OCC)c1OCC	–	56.2µM	–	–	–
Cn1c(=O)c2cc(S(=O)(=O)Nc3cccc(F)c3)ccc2n(C)c1=O	?	–	–	–	–
Cc1cc(NN)nc(NS(=O)(=O)c2ccccc2)n1	32µM	–	–	56µM	?
O=C(NCCOCCO)C(=O)Nc1c2c(nn1-c1ccc(F)cc1)CSC2	13µM	–	–	·	–
CC(=O)N1CCC[C@@]2(CCN(c3ccncc3)C2)C1	–[12.7 µM]	·	·	–	·
CCOC(=O)CSc1nnc(NC(=O)c2cc([N+](=O)[O-])cc([N+](=O)[O-])c2)s1	25.1µM	–	–	–	?
